Pf growth 48h – inhibits P. falciparum growth in the first generation, 48 h; 5.9% of 310,000 active; P. falciparum luciferase growth in erythrocytes, 48 h; Potency, µM (series often up to 28.7 µM), for inactives: at the highest dose activity change, negative = inhibition, most hits filed as inhibitors; active = well fitted inhibition curve with a large enough effect; inconclusive = small, poorly fitted or top-dose-only effect, or another doubt; inactive = no such curve, though single readings can be large or run the other way; note: % is set by controls: 0 for no effect and ±100 for the full control effect
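A one-generation exposure of luciferase-tagged malaria parasites in RPMI 1640/Albumax erythrocyte culture, 37 C and 5% CO2. Inhibition is inferred from decreased luminescence after adding detection reagent.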
RE007 growth inh – less growth of the S. pombe RE007 Vpr strain. S. pombe RE007 Vpr strain, BacTiter-Glo ATP luminescence, 24 h. Potency, µM (highest dose often 92.2 µM), for inactives: top-dose activity change, negative = less growth, hits mostly inhibitors. 0.21% of 360,000 active; active = well fitted falling curve with a large enough effect; inconclusive = small, poorly fitted or top-dose-only effect; inactive = no such curve, though single readings can be large or run the other way; note: % is set by controls: 0 for no effect and ±100 for the full control effect; nearly all actives have a fitted effect of over 50% in size
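Fission yeast RE007 carrying one integrated HIV-1 vpr copy, seeded at OD 0.01 in PMG+AL medium with 23 nL pinned compound. Grown 24 h at 30 degrees; viability read by BacTiter-Glo luminescence after 5 min.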
NS1 function inh – influenza NS1 inhibition; Potency, µM (series often up to 46.1 µM), without a hit: at the top dose activity, positive = more growth; 0.4% of 270,000 active; AID 2326; note: actives are rising curves; nearly all actives have a fitted effect of over 50% in size
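Growth recovery, yeast-based: influenza A NS1 expressed in S. cerevisiae causes slow growth, and suppressors are detected by OD600. The parent strain without NS1 is used as positive control.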
Pf growth 96h – P. falciparum growth inhibition at 96 hours. P. falciparum luciferase reporter growth, 96 h. Potency, µM (titrated, usually from 28.7 µM), for the others: at the top dose activity change, negative = inhibition, usual class: inhibitors. 6.9% of 320,000 active. AID 504834; active = well fitted inhibition curve with a large enough effect; inconclusive = small, poorly fitted or top-dose-only effect, or another doubt; inactive = no such curve, though single readings can be large or run the other way; note: % is set by controls: 0 for no effect and ±100 for the full control effect
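Plates of compound plus infected erythrocytes (2% hematocrit, 0.05% parasitemia final) incubate 96 hours, 37 C, 5% CO2. Detection reagent added; reduced luminescence from the parasites' luciferase reporter flags inhibition.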
SARS PLpro yeast – inhibitors of SARS-CoV papain-like protease in yeast | 0.19% of 330,000 active | Potency, µM (highest dose often 32.9 µM), inactives show at the top dose activity, positive = growth rescue, usual class: activators | S. cerevisiae expressing SARS-CoV PLpro, growth rescue; note: 0% is about no effect; nearly all actives have a fitted effect of over 55% in size
Numbers without * were called inactive; [ ] = dose if it differs, or a comment. An excerpt weighted towards active compounds, which were near 9.5% of everything screened. Unless noted, calls come from the whole dose curve. Potency is the fitted concentration of half-maximal effect.

Results for CC(=NC1CCCCC1)c1ccccc1O ?
NS1 function inh: 7%

Results for COc1ccc(-c2nnc(SCC(=O)N3CCCc4ccccc43)o2)cc1OC ?
Pf growth 48h: -8%; RE007 growth inh: 10%; NS1 function inh: -34%; Pf growth 96h: 12µM*; SARS PLpro yeast: -4%

Results for O=C(O)c1ccc2c(c1)C(=O)N([C@H](Cc1ccc(O)cc1)C(=O)O)C2=O ?
Pf growth 48h: inconclusive; Pf growth 96h: inconclusive; SARS PLpro yeast: -20%

Results for N#Cc1cccnc1N1CCC(C(N)=O)CC1 ?
Pf growth 48h: 31%; RE007 growth inh: 0%; NS1 function inh: -5%; Pf growth 96h: 47%; SARS PLpro yeast: 1%

Results for Cc1ccc(S(=O)(=O)N2CCN(C(=O)N(C)C)CC2)cc1C ?
Pf growth 48h: -8%; RE007 growth inh: -3%; NS1 function inh: -4%; SARS PLpro yeast: 0%

How did CC(C)N1CCN(C(=O)c2ccc([N+](=O)[O-])cc2)CC1 do in these assays?
RE007 growth inh: 12%

What do the screens show for `CCNC(=O)COc1ccc(/C=C2\COc3ccccc3C2=O)cc1OC`?
Pf growth 48h: inconclusive; RE007 growth inh: -1%; NS1 function inh: -33%; Pf growth 96h: -22%; SARS PLpro yeast: -10%

Results for COc1cc(NC(=O)CN2C(=O)NC(C)(c3ccc4ccccc4c3)C2=O)c(C)cc1[N+](=O)[O-] (stereo unspecified) ?
Pf growth 48h: inconclusive; RE007 growth inh: -2%; NS1 function inh: inconclusive; Pf growth 96h: inconclusive; SARS PLpro yeast: 7%

Results for O=C(/C(=C/O)N=Nc1ccc(Cl)cc1)c1ccncc1 ?
Pf growth 48h: inconclusive; RE007 growth inh: 20µM*; NS1 function inh: -127%; Pf growth 96h: inconclusive; SARS PLpro yeast: -26%

What do the screens show for `O=C(CCC(=O)Nc1nnc(C2CCCCC2)s1)NCC1CCCO1` (stereo unspecified)?
RE007 growth inh: 8%; NS1 function inh: -2%; Pf growth 96h: -28%; SARS PLpro yeast: -1%

Results for O=C(Nc1c2c(nn1-c1ccc([N+](=O)[O-])cc1)CS(=O)(=O)C2)c1ccco1 ?
Pf growth 48h: 44%; RE007 growth inh: -5%; NS1 function inh: -5%; Pf growth 96h: inconclusive; SARS PLpro yeast: inconclusive

How did O=C(/C(=C(\[O-])c1ccccc1)[n+]1ccc2ccccc2c1)c1ccccc1 do in these assays?
Pf growth 48h: inconclusive; RE007 growth inh: inconclusive; NS1 function inh: -1%; Pf growth 96h: 13µM*; SARS PLpro yeast: 1%

Results for CCC(C)[C@H](NC(=O)N1CCCC1)C(=O)O (stereo partly specified) ?
RE007 growth inh: 6%; NS1 function inh: 0%; Pf growth 96h: 6.6µM*; SARS PLpro yeast: -6%

What do the screens show for `CCOc1ccc(CCNC(=O)C2=C(C)C(=O)OC23CCC(C)CC3)cc1` (stereo unspecified)?
Pf growth 48h: -4%; RE007 growth inh: 8%; NS1 function inh: -14%; Pf growth 96h: 10µM*; SARS PLpro yeast: 3%

How did CCOC(=O)c1c(-n2c(C)cc(/C=C3\C(=O)NC(=O)N(C)C3=O)c2C)sc2c1CCCC2 do in these assays?
Pf growth 48h: inconclusive; RE007 growth inh: 10%; NS1 function inh: 0%; Pf growth 96h: 3.7µM*; SARS PLpro yeast: inconclusive

How did CCOC(=O)C1(C)CCN1C(=O)c1cc(F)ccc1C (stereo unspecified) do in these assays?
RE007 growth inh: -1%

Results for CCN1C(=O)[C@@H]2Cc3c([nH]c4ccccc34)C(c3ccc(OC)cc3)N2C1=S (stereo partly specified) ?
Pf growth 48h: 15µM*; RE007 growth inh: 7%; NS1 function inh: 8%; Pf growth 96h: inconclusive; SARS PLpro yeast: -1%
